The record followed here is PubChem BioAssay (NCATS).

The source made the active and inactive calls. Entries that show only a call come without a potency. Calls come from the whole dose curve; as a rule, active = well fitted activation curve with a large enough effect; inconclusive = small, poorly fitted or top-dose-only effect; inactive = flat fitted curve, though single readings scatter.

The nature of this assay: Confirmation and Secondary Assay for Modulators of Hemoglobin Beta Chain Splicing at IVS2 654 locus (AID 910).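 Note: HeLa cells stably carrying EGFP split by mutant beta-globin IVS2-654 intron.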 The conditions noted are these: HeLa EGFP-654 splicing reporter, GFP fluorescence, 48 h; series mostly up to 38.3 µM. From the text:
NIH Chemical Genomics Center [NCGC] NIH Molecular Libraries Screening Centers Network [MLSCN] MLSCN Grant: 1 X01 MH080684-01 PI Name: Dr. Ryszard Kole NCGC Assay Overview: Modulation of Alternative Splicing as Therapy Abnormal splicing is associated with a number of diseases, including cancer and genetic diseases such as cystic fibrosis, muscular dystrophy and beta-thalassemia. Alteration of disease associated splicing patterns provides a promising target for treatment. […] Mutations in the second intron of the b-globin gene at positions 654 or 705 are clinically relevant and cause mis-splicing which results in an out of frame gene product. […] EGFP-654 HeLa Cells as screen system. HeLa cell lines were stably transfected with a construct in which the EGFP (enhanced green fluorescent protein) cDNA was interrupted by the second intron of the beta-globin gene (IVS2-654). The ISV2 intron contains mutations which cause mis-splicing of EGFP and premature termination of EGFP which results in a nonfluorescent protein product. […] Expression of the transgene was driven by the CMV promoter. We concluded that a low molecular weight compound, which restored correct splicing of intron 2 would also generate functional EGFP protein, resulting in a fluorescent signal. Thus, the HeLa cells that express the EGFP-654 construct can be used for high throughput screening of a chemical library.
NCGC Assay Protocol Summary: Confirmatory Screening. Freshly thawed HeLa EGFP-654 cells were seeded in 5 ul of optimem media (Invitrogen) containing 2 % fetal calf serum (Hyclone) and 1x penicillin/streptomycin (Invitrogen) at a concentration of 500 cells per well in 1536-well plates. Cells were incubated overnight at 37C in 5% CO2. The next day, cells were treated with DMSO, 500 nM antisense ISV2 654 PNA control oligo, or library compound and allowed to grow at 37C in 5% CO2 for 2 days. The PNA oligo blocked the mutation site in the intron and allowed proper (wild type) splicing to occur, resulting in full length EGFP expression and also allowed for optimization of the assay parameters. Plates were read in the Acumen Explorer (TTP Labtech) using 488 nm laser excitation and 500-520 nm emission PMT filter in a 1 x 8 uM capture mode. Fluorescnet objects ranging in size from 5 to 250 uM were measured and the total peak GFP intensity for each well was used for data analysis. Keywords: Thalassemia, beta-thalassemia, beta-globin, EGFP, ISV2 654, ISV2 705, SSO, PNA, antisense, splicing, MLSMR, MLSCN, NIH Roadmap, qHTS, NCGC
For the molecule `Cc1noc(C)c1-c1ccc2ncnc(NCc3ccccc3)c2c1`, the Potency entry is “inactive”.

Turning to `COc1ccc2[nH]cc(CCNc3nc(-c4ccccc4CN(C)C)nc4ccccc34)c2c1`, the Potency entry is “inactive”.

`COc1ccc2c(c1)OCC(Cc1ccc(OC)c(OC(C)=O)c1)C2=O` (stereo not given): the Potency entry is “inactive”.

As to `O=C(/C=C/c1ccc(O)c(O)c1)OC(Cc1ccc(O)c(O)c1)C(=O)O` (stereo not given), the Potency entry was “inactive”.

Turning to `CS(=O)(=O)Nc1cccc(-c2ccc3ncnc(NCc4cccnc4)c3c2)c1`, the Potency entry is “inactive”.

For the molecule `COC(=O)C1OC(=O)C2OC23[C@]2(C)C(O)CC4C(C)(C)C(OC(C)=O)CC(OC(C)=O)[C@@]4(C)C2CC[C@@]13C` (stereo not given in full), the Potency entry was “inactive”.

`COc1ccc2[nH]cc(CCNc3nc(-c4cccc(NS(C)(=O)=O)c4)nc4ccccc34)c2c1`: the Potency entry is “inactive”.

For the molecule `COc1ccccc1CNc1ncnc2ccc(-c3cccnc3)cc12`, the Potency entry is “inactive”.

Turning to `CC(=O)Oc1ccc2c(c1)CCC1C2CC[C@]2(C)C(OC(C)=O)CCC12` (stereo not given in full), the Potency entry is “inactive”.

`COc1cc(C)c2c(c1C=O)Oc1c(c(C)c(O)c3c1C(O)OC3=O)OC2=O` (stereo not given): the Potency result is “inactive”.

With `C[C@@](N)(Cc1ccc(O)cc1)C(=O)O`, the Potency result is “inactive”.

For the molecule `c1ccc2c(Nc3ccncc3)nc(-c3ccoc3)nc2c1`, the Potency entry is “inactive”.

Consider `O=c1c(O)c(-c2ccc(O)c(O)c2)oc2c(OC3OC(CO)C(O)C(O)C3O)c(O)cc(O)c12` (stereo not given), for which the Potency result is “inactive”.

Turning to `COc1ccccc1CNc1ccnc(-c2ccccc2C(F)(F)F)n1`, the Potency result is “inactive”.

Take `COc1cccc(-c2nc(NCc3cnc(C)cn3)c3ccccc3n2)c1`: the Potency result was “inactive”.

As to `Cc1cnc(CNc2cc(-c3ccoc3)ncn2)cn1`, the Potency entry was “inactive”.

Consider `Cc1cc(OC(=O)c2c(C)cc(O)cc2O)cc(O)c1C(=O)O`, for which the Potency result was “inactive”.

In the case of `COc1cccc(-c2nc(Nc3ccncc3)c3ccccc3n2)c1`, the Potency entry was “inactive”.

For `COC(=O)c1c(OC)cc2c(c1C)Oc1c(Cl)c(OC(C)=O)c(Cl)c(C)c1C(=O)O2`, the Potency result is “inactive”.

Turning to `CC1(C)C=CC(=O)[C@]2(C)C1CC(=O)[C@]1(C)C2CC[C@@]2(C)C(c3ccoc3)OC(=O)C3OC321` (stereo not given in full), the Potency result was “inactive”.

For the molecule `COc1ccc2[nH]cc(CCNc3nc(-c4ccc(C(=O)N(C)C)cc4)nc4ccccc34)c2c1`, the Potency result was “inactive”.

Regarding `Cc1cccc(CNc2ccnc(-c3ccccc3CN(C)C)n2)c1`, the Potency entry was “inactive”.

In the case of `COc1ccccc1CNc1ncnc2ccc(-c3c(C)noc3C)cc12`, the Potency entry is “inactive”.

As for `Cc1ccccc1-c1cncnc1NC1CCNCC1`, the Potency entry is “inactive”.

In the case of `c1cncc(-c2nc(NCCN3CCOCC3)c3ccccc3n2)c1`, the Potency entry is “inactive”.

As to `Cc1ccccc1-c1cc(-n2ccnc2)ncn1`, the Potency entry is “inactive”.

On to `COC(=O)c1c(OC)cc2c(c1C)Oc1c(Cl)c(O)c(Cl)c(C)c1C(=O)O2`, for which the Potency result is “inactive”.

Turning to `O=C1C=C(O)c2ccccc2C1=O`, the Potency result is “inactive”.

Consider `Cc1ccccc1-c1cncnc1N1CCNCC1`, for which the Potency entry is “inactive”.

For the molecule `NC(Cc1ccc(O)c(O)c1)C(=O)O` (stereo not given), the Potency entry is “inactive”.

Regarding `CN(C)Cc1ccccc1-c1cc(N(C)C)ncn1`, the Potency result is “inactive”.

As to `CCCCCC/C=C\CCCCCCCc1cccc(O)c1C(=O)O`, the Potency result was “inactive”.

In the case of `COc1ccccc1-c1nc(NCCNC(C)=O)c2ccccc2n1`, the Potency entry is “inactive”.

As for `CC(CCC(=O)O)C1CCC2C3C(O)C[C@@H]4CC(O)CC[C@@]4(C)C3CC[C@@]12C` (stereo not given in full), the Potency entry was “inactive”.

As for `CN(C)C(=O)c1ccc(-c2nccc(NCc3cccnc3)n2)cc1`, the Potency result was “inactive”.

`FC(F)(F)c1ccccc1-c1nccc(NCc2ccccc2)n1`: the Potency entry was “inactive”.

On to `COc1cc(-c2coc3cc(OCc4ccccc4)c(OC)c(O)c3c2=O)cc(O)c1OC`, for which the Potency result was “inactive”.

Take `C[C@@](N)(Cc1ccc(O)c(O)c1)C(=O)O`: the Potency result is “inactive”.

`COc1cccc(-c2cncnc2NCc2ccc(OC)cc2OC)c1`: the Potency result is “inactive”.

Consider `CC(=O)OC1CC2C(C)(C)CCC(=O)[C@@]2(C)C2CC[C@@]3(C)C(c4ccoc4)OC(=O)C4OC43[C@]12C` (stereo not given in full), for which the Potency result is “inactive”.
